These results are taken from PubChem BioAssay AID588683 (Broad Institute, 2011).

Structures are written as SMILES. Potency and affinity values are given separately. The source made the active and inactive calls. Entries that show only a call come without a potency. The rule behind the calls is not given here.

Kelch-like ECH-associated protein 1 (Homo sapiens) + Nuclear factor erythroid 2-related factor 2 (Homo sapiens), sequence (Q14145 whole entry, looked up, the tested form may be a part): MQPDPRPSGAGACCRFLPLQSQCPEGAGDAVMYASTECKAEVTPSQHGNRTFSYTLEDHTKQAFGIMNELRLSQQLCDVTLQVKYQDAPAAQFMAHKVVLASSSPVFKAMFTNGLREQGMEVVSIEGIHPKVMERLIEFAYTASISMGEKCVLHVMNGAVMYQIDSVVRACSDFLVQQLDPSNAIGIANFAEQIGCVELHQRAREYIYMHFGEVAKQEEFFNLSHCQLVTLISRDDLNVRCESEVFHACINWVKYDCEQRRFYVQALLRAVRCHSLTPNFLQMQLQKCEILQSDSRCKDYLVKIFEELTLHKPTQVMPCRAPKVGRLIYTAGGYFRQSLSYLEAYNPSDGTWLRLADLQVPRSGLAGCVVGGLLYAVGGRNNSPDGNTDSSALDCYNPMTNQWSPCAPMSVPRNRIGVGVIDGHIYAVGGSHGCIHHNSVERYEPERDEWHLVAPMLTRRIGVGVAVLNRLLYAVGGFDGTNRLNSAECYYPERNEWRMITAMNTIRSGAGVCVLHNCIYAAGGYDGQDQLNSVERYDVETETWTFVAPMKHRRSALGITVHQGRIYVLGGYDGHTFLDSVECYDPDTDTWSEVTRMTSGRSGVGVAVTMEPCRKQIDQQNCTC
Kelch-like ECH-associated protein 1 (Homo sapiens) + Nuclear factor erythroid 2-related factor 2 (Homo sapiens), sequence (Q16236 whole entry, looked up, the tested form may be a part): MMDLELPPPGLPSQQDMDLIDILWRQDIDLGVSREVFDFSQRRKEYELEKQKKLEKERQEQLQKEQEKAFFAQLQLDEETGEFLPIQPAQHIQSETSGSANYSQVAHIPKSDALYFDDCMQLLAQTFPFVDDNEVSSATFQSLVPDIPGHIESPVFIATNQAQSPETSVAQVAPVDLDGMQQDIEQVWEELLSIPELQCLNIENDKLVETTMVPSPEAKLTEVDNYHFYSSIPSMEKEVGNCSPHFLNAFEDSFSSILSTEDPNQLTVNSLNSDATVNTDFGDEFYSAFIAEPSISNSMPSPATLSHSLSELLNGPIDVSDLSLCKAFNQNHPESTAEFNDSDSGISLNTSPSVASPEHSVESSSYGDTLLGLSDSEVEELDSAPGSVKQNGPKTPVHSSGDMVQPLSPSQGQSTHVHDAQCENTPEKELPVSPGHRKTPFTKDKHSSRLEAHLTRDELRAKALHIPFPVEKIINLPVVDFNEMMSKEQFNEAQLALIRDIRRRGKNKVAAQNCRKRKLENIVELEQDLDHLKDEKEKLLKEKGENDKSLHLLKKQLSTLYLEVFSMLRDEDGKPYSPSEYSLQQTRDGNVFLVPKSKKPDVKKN

This assay addresses Kelch-like ECH-associated protein 1 (Homo sapiens) + Nuclear factor erythroid 2-related factor 2 (Homo sapiens) (UniProt Q14145+Q16236). Put plainly: disruptors of Keap1 binding to Nrf2 peptide – biochemical, fluorescence polarization, cherry-picked samples, dose response (AID 588683).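 Note: Kelch domain of Keap1 binding a fluorescein-labelled 9mer Nrf2 peptide; more negative means stronger inhibition of peptide binding.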 The settings on record: plate reader; series mostly up to 26 µM. Background: Polarisation of emitted light reports the rotation of a fluorescent probe.
As to `CC(Sc1nc2ccccc2s1)C(=O)Nc1nnc(C(C)C)s1` (stereo not drawn), the result was inactive. For the compound `Cc1ccccc1NC(=O)c1sc(NC(=O)C2CC2)nc1C`, the outcome was inactive.

Regarding `CCCCCC(=O)N1CCCC1`, the outcome was inactive.

With `N/C(=N/OC(=O)c1ccc(Cl)cc1)c1ncc([N+](=O)[O-])s1`, the outcome was inactive.

On to `O=C(CN1C(=O)NC2(CCCC2)C1=O)Nc1ccc(C(F)(F)F)cc1`, for which the result was inactive.

As to `CCc1cc[n+](-c2nc([O-])sc2C=O)cc1`, the outcome was inactive. As for `CCOC(=O)C1=C(CSc2nc3c(cc2C#N)CN(C)CC3)OC(N)=C(C#N)C1c1ccncc1` (stereo not drawn), the entry is “inactive”. Regarding `CSc1nsc2nc(=O)c(/C=C3\C=Nc4ccccc43)c(N)n12`, the result was inactive.

As for `COc1ccc(N(Cc2ccccc2)S(=O)(=O)c2cccc(C(=O)Nc3ncccc3C)c2)cc1`, the outcome was inactive. Regarding `COc1ccccc1CNC(=O)c1ccccc1NS(C)(=O)=O`, the result was inactive. Take `O=C(CCc1ccccc1)NNc1ccc(F)cc1`: the result was inactive. Take `CC(=O)C1C(c2ccc(F)cc2)c2c(noc2C)CC1(C)O` (stereo not drawn): the result was inactive. Turning to `CCOC(=O)N1CCN(Cc2ccccc2Cl)CC1`, the outcome was inactive. On to `O=C(Cc1ccc(S(=O)(=O)N2CCCC2)s1)Nc1nc2c(s1)CCCC2`, for which the result was inactive.

As for `Cc1ccc(C(=O)NNC(=O)c2n[nH]c(=O)c3ccccc23)cc1C`, the outcome was inactive. With `CC1(C)CC(=O)C2=C(C1)OC(N)=C(C#N)[C@@H]2c1ccccc1[N+](=O)[O-]`, the result was inactive.

For `COc1cc(C#Cc2c(C=O)n(C)c3ccccc23)cc(OC)c1`, the outcome was inactive. As for `CCCC(=O)Nc1ccc(C(=O)NCCCn2ccnc2)cc1`, the entry is “inactive”; as for `CC1CCN(C(=O)Cn2cc(C(F)(F)F)ccc2=O)c2ccccc2S1` (stereo not drawn), “inactive”. Consider `COc1ccccc1N(C)S(=O)(=O)c1ccc(C(=O)NCc2ccccc2CN2CCCC2)cc1`, for which the result was inactive.

Consider `Cc1nc(NS(=O)(=O)c2ccccc2)sc1NC(=O)OCCN(C)C`, for which the outcome was inactive. `Cc1cscc1NC(=O)/C=C/C(=O)O`: the outcome was inactive. As for `COc1cc2c3nnc(-c4ccc(F)cc4)c-3cn(Cc3ccc(C)cc3)c2cc1OC`, the result was inactive.

In the case of `COc1cc(/C=C/C(=O)OCC(=O)c2ccc3c(c2)NC(=O)CO3)ccc1OC(F)F`, the outcome was inactive. In the case of `C=CCn1ccc(=NC=C(C#N)C#N)c2ccccc21`, the result was inactive. Take `COc1ccc(C2N3CC4(C)CN2CC(C)(C3)C4O)cc1` (stereo not drawn): the outcome was inactive. For `COCCCn1c(=NC(=O)c2ccccc2)c(C#N)cc2c(=O)n3cccc(C)c3nc21`, the outcome was inactive. `CCCCNC(=S)Nc1ccc(OC)nc1`: the result was inactive. `Cc1ccc(NC(=O)CN2C(=O)NC3(CCCCCC3)C2=O)cc1Cl`: the result was inactive. In the case of `COc1[nH]c(/N=C/c2ccccc2)c(C#N)c1C#N` it was “inactive”; in that of `O=C(NNC(=O)c1ccc(Br)o1)c1csc(N2CCOCC2)n1`, “inactive”. As for `CN(CCOc1ccc(CC2SC(=O)NC2=O)cc1)c1ccccn1` (stereo not drawn), the entry is “inactive”; as for `Oc1[nH]c2ccccc2c1N=Nc1ccccc1F`, “inactive”; as for `O=C1CCn2c1c(O)c1ccccc1c2=O`, “inactive”.

Regarding `Clc1ccc(C2=CC(c3ccco3)n3ncnc3N2)cc1` (stereo not drawn), the result was inactive. `Nc1c(Cl)ncnc1NCc1ccccc1`: the outcome was inactive. With `CCOCCCn1c(=NC(=O)c2cccs2)c(C#N)cc2c(=O)n3ccccc3nc21`, the result was inactive. As for `COc1ccc(C(=O)c2ccsc2N)cc1`, the entry is “inactive”.
